# In the supplement of paper PMC12282887:
# ± gives the standard deviation of the averaged measurements.
# Key:
# Experiment in all cases: promoter activity interaction Z-score (Lux/OD deviation from empty-vector control); higher = stronger promoter induction by the compound
# [1] = tested on: E. coli BW25113 acrABp lux reporter
# Outline: (§1)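 E. coli BW25113, as wild type or one of three single-gene deletion strains, carried low-copy luxCDABE promoter reporters and grew in 40 µl LB Lennox in 384-well plates at 37°C, with OD600 and luminescence read every 30 min for 12 h. Each compound was run at four 1:2 dilutions in biological duplicates, integration spanned 0–8 h for wild type and 1–9 h for deletion strains, and wells under 10% of the median growth value were dropped. The score is the Z-transformed residual of growth-normalised luminescence fitted against a control.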
# [2] = tested on: E. coli BW25113 marRABp lux reporter
# Outline: as §1
# [3] = tested on: E. coli BW25113 micFp lux reporter
# Outline: as §1
# [4] = tested on: E. coli BW25113 ompFp lux reporter
# Outline: as §1
# [5] = tested on: E. coli BW25113 robp lux reporter
# Outline: as §1
# [6] = tested on: E. coli BW25113 soxSp lux reporter
# Outline: as §1
# [7] = tested on: E. coli BW25113 tolCp lux reporter
# Outline: as §1
# [8] = 1329.2 µg/ml, genetic background: wild type
# [9] = 1329.2 µg/ml, genetic background: ΔmarA
# [10] = 1329.2 µg/ml, genetic background: Δrob
# [11] = 1329.2 µg/ml, genetic background: ΔsoxS
# [12] = 2658.5 µg/ml, genetic background: wild type
# [13] = 2658.5 µg/ml, genetic background: ΔmarA
# [14] = 2658.5 µg/ml, genetic background: Δrob
# [15] = 2658.5 µg/ml, genetic background: ΔsoxS
# [16] = 5317 µg/ml, genetic background: wild type
# [17] = 5317 µg/ml, genetic background: ΔmarA
# [18] = 5317 µg/ml, genetic background: Δrob
# [19] = 5317 µg/ml, genetic background: ΔsoxS
# [20] = 10634 µg/ml, genetic background: wild type
# [21] = 10634 µg/ml, genetic background: ΔmarA
# [22] = 10634 µg/ml, genetic background: ΔsoxS
smiles,measurement,setting,value
CCN(CC)CCOC(=O)c1ccc(N)cc1 [Procaine],promoter activity interaction Z-score,[1]; [8],-0.662 ± 0.28
same,promoter activity interaction Z-score,[1]; [9],-0.602 ± 0.28
same,promoter activity interaction Z-score,[1]; [10],-0.872 ± 0.16
same,promoter activity interaction Z-score,[1]; [11],-0.805 ± 0.27
same,promoter activity interaction Z-score,[1]; [12],-0.675 ± 0.27
same,promoter activity interaction Z-score,[1]; [13],-0.191 ± 0.011
same,promoter activity interaction Z-score,[1]; [14],-0.754 ± 0.019
same,promoter activity interaction Z-score,[1]; [15],-0.807 ± 0.058
same,promoter activity interaction Z-score,[1]; [16],-0.798 ± 0.5
same,promoter activity interaction Z-score,[1]; [17],0.353 ± 0.5
same,promoter activity interaction Z-score,[1]; [18],-0.739 ± 0.25
same,promoter activity interaction Z-score,[1]; [19],-1.88 ± 0.78
same,promoter activity interaction Z-score,[1]; [20],-0.735 ± 0.28
same,promoter activity interaction Z-score,[1]; [21],-0.543 ± 0.93
same,promoter activity interaction Z-score,[1]; [22],-1.22 ± 0.13
same,promoter activity interaction Z-score,[2]; [8],0.474 ± 0.19
same,promoter activity interaction Z-score,[2]; [9],1.13 ± 0.098
same,promoter activity interaction Z-score,[2]; [10],-0.044 ± 0.24
same,promoter activity interaction Z-score,[2]; [11],0.558 ± 0.086
same,promoter activity interaction Z-score,[2]; [12],0.562 ± 0.12
same,promoter activity interaction Z-score,[2]; [13],1.42 ± 0.24
same,promoter activity interaction Z-score,[2]; [14],-0.0229 ± 0.4
same,promoter activity interaction Z-score,[2]; [15],0.555 ± 0.11
same,promoter activity interaction Z-score,[2]; [16],0.94 ± 0.094
same,promoter activity interaction Z-score,[2]; [17],2.128 ± 0.015
same,promoter activity interaction Z-score,[2]; [18],0.0444 ± 0.17
same,promoter activity interaction Z-score,[2]; [19],0.444 ± 0.23
same,promoter activity interaction Z-score,[2]; [20],1.63 ± 0.15
same,promoter activity interaction Z-score,[2]; [21],2.15 ± 0.55
same,promoter activity interaction Z-score,[2]; [22],2.04 ± 0.25
same,promoter activity interaction Z-score,[3]; [8],0.885 ± 0.053
same,promoter activity interaction Z-score,[3]; [9],0.505 ± 0.026
same,promoter activity interaction Z-score,[3]; [10],0.103 ± 0.024
same,promoter activity interaction Z-score,[3]; [11],1.88 ± 0.031
same,promoter activity interaction Z-score,[3]; [12],1.93 ± 1.1
same,promoter activity interaction Z-score,[3]; [13],0.738 ± 0.027
same,promoter activity interaction Z-score,[3]; [14],0.206 ± 0.083
same,promoter activity interaction Z-score,[3]; [15],3.42 ± 0.14
same,promoter activity interaction Z-score,[3]; [16],2.99 ± 1
same,promoter activity interaction Z-score,[3]; [17],0.535 ± 0.11
same,promoter activity interaction Z-score,[3]; [18],0.692 ± 0.16
same,promoter activity interaction Z-score,[3]; [19],3.95 ± 0.25
same,promoter activity interaction Z-score,[3]; [20],4.96 ± 1.1
same,promoter activity interaction Z-score,[3]; [21],0.433 ± 0.12
same,promoter activity interaction Z-score,[3]; [22],1.99 ± 0.39
same,promoter activity interaction Z-score,[4]; [8],-1.52 ± 0.52
same,promoter activity interaction Z-score,[4]; [9],-1.23 ± 0.023
same,promoter activity interaction Z-score,[4]; [10],-1 ± 0.25
same,promoter activity interaction Z-score,[4]; [11],-1.06 ± 0.18
same,promoter activity interaction Z-score,[4]; [12],-1.95 ± 0.51
same,promoter activity interaction Z-score,[4]; [13],-1.57 ± 0.11
same,promoter activity interaction Z-score,[4]; [14],-1.23 ± 0.6
same,promoter activity interaction Z-score,[4]; [15],-2.1 ± 0.11
same,promoter activity interaction Z-score,[4]; [16],-2.79 ± 0.89
same,promoter activity interaction Z-score,[4]; [17],-2.57 ± 0.088
same,promoter activity interaction Z-score,[4]; [18],-2.71 ± 0.78
same,promoter activity interaction Z-score,[4]; [19],-3.43 ± 0.31
same,promoter activity interaction Z-score,[4]; [20],-3.06 ± 0.97
same,promoter activity interaction Z-score,[4]; [21],-3.26 ± 0.22
same,promoter activity interaction Z-score,[4]; [22],-2.71 ± 0.13
same,promoter activity interaction Z-score,[5]; [8],-0.965 ± 0.38
same,promoter activity interaction Z-score,[5]; [9],-0.355 ± 0.47
same,promoter activity interaction Z-score,[5]; [10],-0.376 ± 0.3
same,promoter activity interaction Z-score,[5]; [11],-0.451 ± 0.9
same,promoter activity interaction Z-score,[5]; [12],-0.714 ± 0.31
same,promoter activity interaction Z-score,[5]; [13],-0.386 ± 0.2
same,promoter activity interaction Z-score,[5]; [14],-0.635 ± 0.58
same,promoter activity interaction Z-score,[5]; [15],-1.84 ± 0.3
same,promoter activity interaction Z-score,[5]; [16],-0.969 ± 0.17
same,promoter activity interaction Z-score,[5]; [17],-0.0415 ± 0.013
same,promoter activity interaction Z-score,[5]; [18],-1.1 ± 0.3
same,promoter activity interaction Z-score,[5]; [19],-1.99 ± 0.064
same,promoter activity interaction Z-score,[5]; [20],-0.708 ± 0.78
same,promoter activity interaction Z-score,[5]; [21],-0.129 ± 0.82
same,promoter activity interaction Z-score,[5]; [22],-0.881 ± 1.3
same,promoter activity interaction Z-score,[6]; [8],0.403 ± 0.099
same,promoter activity interaction Z-score,[6]; [9],0.609 ± 0.067
same,promoter activity interaction Z-score,[6]; [10],0.838 ± 0.31
same,promoter activity interaction Z-score,[6]; [11],0.324 ± 0.23
same,promoter activity interaction Z-score,[6]; [12],0.281 ± 0.23
same,promoter activity interaction Z-score,[6]; [13],1.06 ± 0.17
same,promoter activity interaction Z-score,[6]; [14],1.61 ± 0.96
same,promoter activity interaction Z-score,[6]; [15],0.224 ± 0.071
same,promoter activity interaction Z-score,[6]; [16],0.719 ± 0.53
same,promoter activity interaction Z-score,[6]; [17],1.68 ± 0.037
same,promoter activity interaction Z-score,[6]; [18],1.63 ± 0.81
same,promoter activity interaction Z-score,[6]; [19],0.114 ± 0.72
same,promoter activity interaction Z-score,[6]; [20],0.878 ± 0.58
same,promoter activity interaction Z-score,[6]; [21],1.37 ± 0.74
same,promoter activity interaction Z-score,[6]; [22],-0.539 ± 1.1
same,promoter activity interaction Z-score,[7]; [8],0.541 ± 0.79
same,promoter activity interaction Z-score,[7]; [9],-0.042 ± 0.17
same,promoter activity interaction Z-score,[7]; [10],0.413 ± 1.2
same,promoter activity interaction Z-score,[7]; [11],-0.32 ± 1.4
same,promoter activity interaction Z-score,[7]; [12],0.257 ± 0.23
same,promoter activity interaction Z-score,[7]; [13],-0.2 ± 0.34
same,promoter activity interaction Z-score,[7]; [14],0.54 ± 1.8
same,promoter activity interaction Z-score,[7]; [15],-0.137 ± 0.1
same,promoter activity interaction Z-score,[7]; [16],-1.14 ± 0.3
same,promoter activity interaction Z-score,[7]; [17],-0.284 ± 0.59
same,promoter activity interaction Z-score,[7]; [18],-0.2 ± 0.18
same,promoter activity interaction Z-score,[7]; [19],0.786 ± 1
same,promoter activity interaction Z-score,[7]; [20],2.42 ± 2.2
same,promoter activity interaction Z-score,[7]; [21],1.73 ± 2.4
same,promoter activity interaction Z-score,[7]; [22],0.696
